Source: ChEMBL document CHEMBL3988442, “University of Dundee, Small-Polar-MMV Screening Library” (2021)
For some assays here: Results with a measured potency or affinity are listed apart.

Assays:
Set-up in all cases: scale not given: direction of the effect not stated beside the values
[1] = target: Protein translocase subunit SecA (Escherichia coli (strain K12)) (UniProt P10408); assay: Assay to Identify E. coli SecA ATPase Inhibitors; type: functional; conditions: 30 µM
[2] = target: T1, Ubiquitin-activating enzyme e1, putative (Leishmania donovani (strain BPK282A1)) (UniProt E9BSI1); assay: Leishmania donovani Ubiquitin Activating Enzyme (LdE1); type: functional; conditions: 30 µM
T1 sequence (whole entry): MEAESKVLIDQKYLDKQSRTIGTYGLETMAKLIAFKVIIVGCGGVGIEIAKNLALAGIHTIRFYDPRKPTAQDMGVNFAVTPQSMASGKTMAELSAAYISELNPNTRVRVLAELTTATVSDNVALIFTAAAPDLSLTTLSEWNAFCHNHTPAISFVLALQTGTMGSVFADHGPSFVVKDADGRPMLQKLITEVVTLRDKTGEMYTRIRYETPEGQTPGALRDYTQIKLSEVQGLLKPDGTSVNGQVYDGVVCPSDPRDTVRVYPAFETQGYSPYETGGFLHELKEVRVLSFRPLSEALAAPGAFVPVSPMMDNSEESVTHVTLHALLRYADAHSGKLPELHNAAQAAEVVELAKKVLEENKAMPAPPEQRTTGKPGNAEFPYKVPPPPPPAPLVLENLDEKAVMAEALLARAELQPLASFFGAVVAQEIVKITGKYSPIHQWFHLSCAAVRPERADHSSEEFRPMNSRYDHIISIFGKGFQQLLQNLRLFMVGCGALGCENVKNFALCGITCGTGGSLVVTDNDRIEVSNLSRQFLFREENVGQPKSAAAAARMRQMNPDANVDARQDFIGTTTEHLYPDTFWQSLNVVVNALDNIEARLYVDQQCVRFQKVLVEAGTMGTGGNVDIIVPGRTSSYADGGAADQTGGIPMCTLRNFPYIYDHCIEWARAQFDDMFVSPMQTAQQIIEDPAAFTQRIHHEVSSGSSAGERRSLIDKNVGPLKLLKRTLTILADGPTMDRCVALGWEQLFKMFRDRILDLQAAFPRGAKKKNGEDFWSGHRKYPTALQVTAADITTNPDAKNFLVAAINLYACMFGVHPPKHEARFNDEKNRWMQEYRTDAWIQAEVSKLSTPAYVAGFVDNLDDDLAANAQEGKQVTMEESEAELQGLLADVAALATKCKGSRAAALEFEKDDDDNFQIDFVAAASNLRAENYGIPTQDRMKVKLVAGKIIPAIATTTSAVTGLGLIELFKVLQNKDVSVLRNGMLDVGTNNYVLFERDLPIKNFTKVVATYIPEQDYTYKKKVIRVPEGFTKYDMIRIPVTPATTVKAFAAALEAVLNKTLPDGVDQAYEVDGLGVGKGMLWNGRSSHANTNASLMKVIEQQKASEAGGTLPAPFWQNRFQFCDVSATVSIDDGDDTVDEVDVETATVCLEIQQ

[3] = target: AMP-activated protein kinase, AMPK (Homo sapiens) (UniProt P54646+O43741+P54619+Q9UGJ0+Q9Y478+Q13131+Q9UGI9); assay: AMP-dependent Kinase enzyme assay. An in vitro enzyme assay that detects ADP turnover that is directly proportional to AMPK activity. This uses naive AMPK that is activated during the assay with MK-8722; type: functional; conditions: 30 µM
[4] = target: Sialic acid-binding Ig-like lectin 9 (Homo sapiens) (UniProt Q9Y336); assay: Hs-Siglec9 ALPHAscreen SOP 20170721; conditions: 10 µM
Sialic acid-binding Ig-like lectin 9 (Homo sapiens), sequence (Q9Y336 whole entry): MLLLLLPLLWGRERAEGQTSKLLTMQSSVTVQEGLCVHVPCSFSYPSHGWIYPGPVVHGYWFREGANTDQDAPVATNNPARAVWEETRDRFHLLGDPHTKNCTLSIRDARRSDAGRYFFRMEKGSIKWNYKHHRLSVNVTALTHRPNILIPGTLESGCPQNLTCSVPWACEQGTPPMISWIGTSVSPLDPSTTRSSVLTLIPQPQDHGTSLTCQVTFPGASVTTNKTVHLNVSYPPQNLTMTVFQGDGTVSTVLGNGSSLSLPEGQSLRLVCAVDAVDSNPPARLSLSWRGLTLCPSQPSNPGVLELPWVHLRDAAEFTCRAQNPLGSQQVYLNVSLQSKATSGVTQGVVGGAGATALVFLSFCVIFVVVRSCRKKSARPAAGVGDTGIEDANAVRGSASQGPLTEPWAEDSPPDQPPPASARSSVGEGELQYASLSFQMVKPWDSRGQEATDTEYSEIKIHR

Trypanosoma cruzi = assay: Trypanosoma cruzi phosphomannomutase and mannose-1-phosphate guanylyltransferase assay; type: functional; conditions: 10 µM
[5] = target: T2, Arginase-2, mitochondrial (Homo sapiens) (UniProt P78540); assay: in vitro enzyme assay to detect the production of urea directly proportional to the activity of Arginase II; type: functional; conditions: 33.3 µM; also: in the data most compounds retested in dose-response had high values
T2 sequence (whole entry): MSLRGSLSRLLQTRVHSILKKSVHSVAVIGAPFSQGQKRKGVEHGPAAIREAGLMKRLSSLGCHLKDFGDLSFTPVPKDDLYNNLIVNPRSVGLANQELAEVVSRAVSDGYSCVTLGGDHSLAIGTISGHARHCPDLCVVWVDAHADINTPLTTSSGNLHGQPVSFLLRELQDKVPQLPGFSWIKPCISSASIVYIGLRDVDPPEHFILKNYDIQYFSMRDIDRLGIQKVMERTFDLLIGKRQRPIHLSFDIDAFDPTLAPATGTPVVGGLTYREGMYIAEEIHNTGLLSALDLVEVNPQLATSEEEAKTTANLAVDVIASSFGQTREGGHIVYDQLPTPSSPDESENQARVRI

[6] = target: T3, Proteasome subunit beta (Trypanosoma cruzi) (UniProt O96673); assay: Trypanosoma cruzi proteasome chymotrypsin-like activity (TcProtChymo) assay.; also: in the data most compounds retested in dose-response had high values; type: functional; conditions: 9.37 µM
T3 sequence (whole entry): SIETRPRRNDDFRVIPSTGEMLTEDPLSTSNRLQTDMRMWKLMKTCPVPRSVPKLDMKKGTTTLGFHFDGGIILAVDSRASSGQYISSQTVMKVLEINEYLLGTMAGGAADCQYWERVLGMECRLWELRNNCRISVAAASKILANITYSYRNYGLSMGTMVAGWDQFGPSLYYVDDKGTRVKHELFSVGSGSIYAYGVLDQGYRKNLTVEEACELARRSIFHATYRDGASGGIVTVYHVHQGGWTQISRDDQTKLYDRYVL

Homo sapiens = species on record: Homo sapiens; assay: To identify inhibition of the IFN signalling (Jak-Stat) pathway via expression of an eGFP reporter gene under the control of an IFN-stimulated response element (ISRE) containing MxA promoter.; type: functional; conditions: 30 µM
[7] = target: T4, Tyrosyl-tRNA synthetase, putative (Trypanosoma cruzi (strain CL Brener)) (UniProt Q4DSP6); assay: Trypanosoma cruzi tyrosyl tRNA synthetase (TcYRS) _High Tyrosine SOP; type: functional; conditions: 30 µM; also: in the data most compounds retested in dose-response had high values
T4 sequence (whole entry): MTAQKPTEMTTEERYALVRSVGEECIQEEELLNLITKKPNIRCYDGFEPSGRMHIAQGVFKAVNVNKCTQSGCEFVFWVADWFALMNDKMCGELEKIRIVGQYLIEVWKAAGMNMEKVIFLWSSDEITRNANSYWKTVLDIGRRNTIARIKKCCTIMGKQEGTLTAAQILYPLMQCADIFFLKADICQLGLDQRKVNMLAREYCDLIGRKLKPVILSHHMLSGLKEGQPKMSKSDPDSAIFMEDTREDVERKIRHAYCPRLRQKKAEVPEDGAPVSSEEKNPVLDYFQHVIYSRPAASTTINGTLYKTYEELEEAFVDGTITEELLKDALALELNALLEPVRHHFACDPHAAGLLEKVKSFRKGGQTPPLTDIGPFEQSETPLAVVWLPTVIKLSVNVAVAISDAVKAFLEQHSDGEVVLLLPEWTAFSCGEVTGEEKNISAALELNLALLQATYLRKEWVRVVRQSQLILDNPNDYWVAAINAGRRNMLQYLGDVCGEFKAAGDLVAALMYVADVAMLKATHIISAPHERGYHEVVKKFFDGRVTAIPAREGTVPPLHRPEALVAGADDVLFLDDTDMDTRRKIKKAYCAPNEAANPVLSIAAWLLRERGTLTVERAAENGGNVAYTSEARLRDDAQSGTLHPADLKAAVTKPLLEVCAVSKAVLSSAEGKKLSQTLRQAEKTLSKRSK

[8] = target: T4, Tyrosyl-tRNA synthetase, putative (Trypanosoma cruzi (strain CL Brener)); assay: Trypanosoma cruzi tyrosyl tRNA synthetase (TcYRS) SOP; type: functional; conditions: 30 µM
[9] = target: Chromo domain-containing protein 1 (Saccharomyces cerevisiae (strain ATCC 204508 / S288c) (Baker's yeast)) (UniProt P32657); assay: ScCHD-1 Enzyme Inhibition Assay; type: functional; conditions: 30 µM; also: in the data most compounds retested in dose-response had high values
Chromo domain-containing protein 1 (Saccharomyces cerevisiae (strain ATCC 204508 / S288c) (Baker's yeast)), sequence (P32657 whole entry, the tested form may be a part): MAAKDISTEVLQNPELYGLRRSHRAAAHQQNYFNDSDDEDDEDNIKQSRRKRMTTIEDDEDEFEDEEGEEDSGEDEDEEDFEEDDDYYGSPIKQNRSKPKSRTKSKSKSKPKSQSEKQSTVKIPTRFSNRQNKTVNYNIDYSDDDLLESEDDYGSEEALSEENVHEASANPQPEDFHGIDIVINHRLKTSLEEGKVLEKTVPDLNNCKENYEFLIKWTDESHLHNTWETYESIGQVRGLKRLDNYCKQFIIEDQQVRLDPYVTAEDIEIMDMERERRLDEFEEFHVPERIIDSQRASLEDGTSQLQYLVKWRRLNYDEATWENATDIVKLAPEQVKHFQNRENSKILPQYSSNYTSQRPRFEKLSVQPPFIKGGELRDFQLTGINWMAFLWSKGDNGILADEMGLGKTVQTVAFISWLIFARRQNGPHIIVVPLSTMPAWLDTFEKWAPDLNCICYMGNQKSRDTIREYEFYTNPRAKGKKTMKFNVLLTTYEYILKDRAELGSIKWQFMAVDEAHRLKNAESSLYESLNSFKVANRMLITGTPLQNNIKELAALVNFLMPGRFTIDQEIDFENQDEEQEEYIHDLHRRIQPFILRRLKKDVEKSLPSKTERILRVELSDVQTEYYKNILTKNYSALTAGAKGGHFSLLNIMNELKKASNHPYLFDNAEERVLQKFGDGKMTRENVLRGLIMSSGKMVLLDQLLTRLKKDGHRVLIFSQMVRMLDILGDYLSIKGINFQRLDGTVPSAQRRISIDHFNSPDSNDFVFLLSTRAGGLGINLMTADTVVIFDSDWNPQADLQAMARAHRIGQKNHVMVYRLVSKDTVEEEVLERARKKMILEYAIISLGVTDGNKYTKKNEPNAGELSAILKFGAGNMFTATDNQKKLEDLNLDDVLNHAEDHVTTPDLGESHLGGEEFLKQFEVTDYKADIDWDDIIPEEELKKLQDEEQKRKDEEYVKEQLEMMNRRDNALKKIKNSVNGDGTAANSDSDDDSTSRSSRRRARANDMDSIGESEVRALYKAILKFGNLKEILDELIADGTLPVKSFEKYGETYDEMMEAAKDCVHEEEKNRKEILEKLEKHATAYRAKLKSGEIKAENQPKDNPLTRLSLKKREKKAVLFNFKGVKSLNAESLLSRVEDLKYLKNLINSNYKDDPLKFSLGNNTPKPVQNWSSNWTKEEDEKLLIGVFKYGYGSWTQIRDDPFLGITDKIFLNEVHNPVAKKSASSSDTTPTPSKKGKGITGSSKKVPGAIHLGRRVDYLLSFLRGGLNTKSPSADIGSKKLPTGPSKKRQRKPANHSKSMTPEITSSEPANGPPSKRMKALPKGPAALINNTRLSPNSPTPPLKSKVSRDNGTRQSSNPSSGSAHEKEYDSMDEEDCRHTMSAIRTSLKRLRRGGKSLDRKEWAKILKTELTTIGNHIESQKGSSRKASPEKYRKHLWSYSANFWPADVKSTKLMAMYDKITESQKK

Protein translocase subunit SecA (Escherichia coli (strain K12)), sequence (P10408 whole entry): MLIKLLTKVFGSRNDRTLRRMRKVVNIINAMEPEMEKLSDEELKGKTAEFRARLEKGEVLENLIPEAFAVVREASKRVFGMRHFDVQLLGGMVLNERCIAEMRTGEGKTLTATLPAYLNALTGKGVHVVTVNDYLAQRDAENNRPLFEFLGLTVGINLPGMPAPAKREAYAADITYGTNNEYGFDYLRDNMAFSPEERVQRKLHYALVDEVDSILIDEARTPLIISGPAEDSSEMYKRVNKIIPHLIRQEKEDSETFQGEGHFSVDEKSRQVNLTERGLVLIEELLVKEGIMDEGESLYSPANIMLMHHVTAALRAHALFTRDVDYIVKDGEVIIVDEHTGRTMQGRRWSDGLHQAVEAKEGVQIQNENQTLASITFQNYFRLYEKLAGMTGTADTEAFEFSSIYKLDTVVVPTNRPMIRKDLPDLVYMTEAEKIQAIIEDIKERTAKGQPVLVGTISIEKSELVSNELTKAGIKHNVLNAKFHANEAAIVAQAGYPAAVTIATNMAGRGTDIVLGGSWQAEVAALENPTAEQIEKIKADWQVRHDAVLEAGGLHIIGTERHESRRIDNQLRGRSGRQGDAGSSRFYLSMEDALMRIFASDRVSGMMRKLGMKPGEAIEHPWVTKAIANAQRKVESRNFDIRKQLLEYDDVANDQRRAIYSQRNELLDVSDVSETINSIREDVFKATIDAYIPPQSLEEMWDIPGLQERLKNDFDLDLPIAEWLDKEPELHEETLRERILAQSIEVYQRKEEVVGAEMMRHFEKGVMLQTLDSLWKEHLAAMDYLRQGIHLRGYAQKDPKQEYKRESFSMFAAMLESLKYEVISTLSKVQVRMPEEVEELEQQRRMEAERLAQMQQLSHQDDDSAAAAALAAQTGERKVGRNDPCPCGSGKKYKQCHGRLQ

SMILES | Percent Effect [1] | Percent Effect [2] | Percent Effect [3] | Percent Effect [4] | Percent Effect (Trypanosoma cruzi) | Percent Effect [5] | Percent Effect [6] | Percent Effect (Homo sapiens) | Percent Effect [7] | Percent Effect [8] | Percent Effect [9]
CC(C)c1ncc2c(n1)CN(Cc1cccc(OCC(N)=O)c1)CC2 | -3.71% | 10.5% | -32.8% | 10.8% | 2.44% | 4.6% | -1% | -8.11% | 8.33% | 0% | 4.59%
CC(C)c1n[nH]c(C2CN(C(=O)c3csnn3)CCO2)n1 (configuration not stated) | -2.56% | -7.89% | -6.16% | 6.92% | 4.58% | 1.08% | 0.592% | -2.95% | 3.45% | 6.17% | -3.21%
Cn1cc(C2COC3(CCN(C(=O)Cn4cccn4)CC3)C2)cn1 (configuration not stated) | -2.57% | 13.5% | -8.57% | -2.55% | 2.25% | 2.23% | 24% | 3.24% | 4.32% | 17.9% | 2.16%
O=C(Cc1ccc2c(c1)OCCO2)NC1CCN(CC(F)F)CC1 | -6.42% | 7.79% | 6.85% | 8.97% | -3% | 0% | 6.93% | -4.72% | 3.88% | 9.76% | -6.97%
CCc1nc(C2CCCN2CC(=O)Nc2c(C)n[nH]c2C)no1 (configuration not stated) | 1.31% | -2.6% | -3.26% | 6.7% | -5.62% | 5.34% | 3.38% | 16.5% | 1.94% | 7.32% | -0.363%
Cc1cnc(CN(C)C2CCN(CC(=O)Nc3nncs3)C2)o1 (configuration not stated) | -0.539% | 22.8% | -11% | -8.69% | -2.74% | 1.14% | 5% | 5.59% | 12.3% | 21.5% | -9.12%
Cc1cn2nc(N3CCCC3Cn3nc(C)cc3C)sc2n1 (configuration not stated) | -2.86% | 6.33% | 3.5% | 0.585% | 1.74% | -0.645% | 9.43% | 19.6% | 4.17% | 7.59% | -20%
CCN1CC2(CC1=O)CN(Cc1cnn(C)c1)CCN(C(=O)C(C)C)C2 (configuration not stated) | -6.68% | 5.41% | 0.933% | -1.78% | -1.17% | -1.67% | 7.52% | 8.39% | 7.92% | 6.1% | 2.63%
CC(C)c1ncc2c(n1)CN(Cc1ccc(C(N)=O)cc1)CC2 | -5.85% | 18.4% | -25.7% | -1.87% | 10.7% | -2.68% | 11.5% | 11.1% | 12.2% | 19.5% | -14.2%
Cc1ccc(-c2cc(N)c(=O)n(CC(=O)NCC3CCCCC3)n2)s1 | -3.51% | 9.46% | 11.8% | -4.16% | -6.13% | -2.09% | 12.3% | 9.89% | -6.45% | 3.9% | -4.23%
COc1cc(CNCCc2cnn(C)c2)cc2c1OCCO2 | -5.21% | 10.5% | 1.71% | 15.7% | 1.32% | -1.92% | 10.2% | 0.122% | 4.41% | 12.2% | -6.6%
CC(C)C(C(=O)N1CCCN(Cc2cnn(C)c2)CC1)n1cncn1 (configuration not stated) | -1.34% | 0% | 2.52% | 2.77% | -5.8% | 2.76% | 7.82% | -12.4% | 1.07% | -1.24% | 2.06%
O=C(Nc1cccnc1)[C@H]1CO[C@H]2CCN(c3ncc(F)cn3)C[C@H]2C1 | -3.71% | 5.33% | 2.01% | 4.5% | 0% | -55% | 11.6% | -7% | 8.33% | 5% | -9.48%
Cc1nc(C)n(CC2CCCN2Cc2nc(C3CC3)no2)n1 (configuration not stated) | -1.33% | 2.63% | -3.31% | -2.5% | 4.32% | -3.83% | 1.34% | -15.7% | 2.45% | 4.88% | -4.84%
Cc1cccc(-n2c(C)cc(C(=O)N3CCn4c(C)nnc4C3)c2C)c1 | -3.26% | 10.5% | -12.3% | 9.36% | 2.15% | -3.6% | 7.19% | 3.33% | 11.3% | 16.1% | -0.518%
COc1ccc(COCC(O)CNC(=O)c2cccnc2)cc1 (configuration not stated) | -2.83% | 3.8% | 0.844% | -5.42% | -7.08% | -5.38% | 8.75% | 2.64% | 1.04% | 0% | -14.1%
CC(=O)NC1CCCN(C(=O)c2ccc(Br)cc2O)C1 (configuration not stated) | -4.72% | 8.11% | -9.01% | 7.98% | -2.92% | 1.6% | 5.95% | 3.4% | 6.4% | 16.1% | -2.5%
COc1cccc2ccn(CCC(=O)N3CCCC(C(=O)O)C3)c12 (configuration not stated) | -7.04% | 21.1% | 5.95% | -0.508% | 3.8% | -1.18% | 14.1% | 6.03% | 2.13% | 10.4% | -7.67%
Cc1nc(C2CCCCN2C(=O)c2ccccc2)ncc1C(=O)N(C)C (configuration not stated) | 0.833% | -5.33% | 7.56% | 0.633% | -1.97% | 4.89% | 0.0881% | 10.8% | 1.06% | 1.28% | 0.34%
O=C(NCCn1ccc(-c2ccncc2)n1)c1ccncc1 | -1.85% | 5.48% | -0.372% | 8.72% | 1.57% | -0.455% | 9.58% | 2.43% | 2.15% | 2.5% | -2.37%
Clc1snnc1CN1CCOC(CNc2cccnn2)C1 (configuration not stated) | 0.0334% | -2.6% | -5.26% | 8.04% | 5.8% | 5.34% | 1.18% | -0.834% | 4.85% | 12.2% | -5.35%
Cc1ncc(CNC(=O)Cc2ccc(Cl)cc2)c(C2CCCN2C)n1 (configuration not stated) | -5.53% | -1.35% | 18.1% | 5% | -2.96% | -2.55% | 8.74% | 1.58% | -1.07% | -1.3% | 0.76%
